Hits are enriched below; roughly 0.83% of the tested compounds scored in any of these assays.
CtBP-E1A blk – qHTS Assay for Inhibitors of the CtBP/E1A Interaction; CtBP / adenovirus E1A interaction (AlphaScreen); AlphaScreen GST-E1A/His-CtBP binding, 1536-well; active compounds read low; activity change, % (test concentration not listed); 340,000 tested, 0.49% active; note: % is set by controls: 0 for no effect and ±100 for the full control effect
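Homogeneous bead-based format: GST-tagged E1A captured on glutathione donor beads, His-tagged CtBP on nickel acceptor beads; compounds precede bead addition by 2 h at 37 °C.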
GLS inhibitor – qHTS for Inhibitors of Glutaminase (GLS); GLS enzymatic activity, qHTS titration; Potency, µM (doses to about 45.5 µM), for the others: at the highest dose activity change, negative = inhibition, most hits filed as inhibitors; 410,000 tested, 0.21% active; AID 624170, 2012; active = well fitted inhibition curve with a large enough effect; inconclusive = small, poorly fitted or top-dose-only effect, or another doubt; inactive = no such curve, though single readings can be large or run the other way; note: potency is the fitted concentration of half-maximal effect; % is set by controls: 0 for no effect and ±100 for the full control effect
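Enzyme dispensed in phosphate buffer (45 mM, pH 8.2, 0.02% Tween-20), compounds pinned in, then 1 mM L-glutamine solution and the glutamate oxidase–HRP–Amplex Red mix added; fluorescence read immediately and again after 30 min at room temperature.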
MLL CXXC-DNA inh – qHTS Fluorescence Polarization Assay for Inhibitors of MLL CXXC domain - DNA interaction | AID 2662, 2010 | Histone-lysine N-methyltransferase 2A (Homo sapiens), Q03164 | MLL-CXXC / FITC-HOXA9 DNA fluorescence polarization | Potency, µM (highest dose often 115 µM), inactives show at the top dose activity change, negative = inhibition, hits mostly inhibitors | 290,000 tested, 0.037% active; active = well fitted inhibition curve with a large enough effect in the polarisation, with a control signal flat, not every such curve was filed as active; inconclusive = small, poorly fitted or top-dose-only effect, or effect the other way, or a change in a side signal; inactive = no such curve, though single readings can be large or run the other way; the % refers to the polarisation; note: potency is the fitted concentration of half-maximal effect
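Fluorescence polarization: 7 uM MLL-CXXC (stock) preincubated 5 min with compounds, then 50 nM fluorescein-HOX-A9 DNA (stock) added; 30 min ambient. Buffer 50 mM Tris-HCl pH 7.5, 50 mM NaCl, 1 mM DTT, 0.05% BSA.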
Menin-MLL TR inh – qHTS Assay for Inhibitors Targeting the Menin-MLL Interaction in MLL Related Leukemias: Competition With Texas Red Labeled MLL-derived Mutant Peptide. AID 1768, 2009. 270,000 tested, 0.23% active. O00255. Potency, µM (series often up to 61.6 µM), for the others: at the top dose FP activity change, negative = inhibition, actives largely listed as inhibitors. Menin + Texas Red MLL mutant peptide, fluorescence polarization; active = well fitted inhibition curve with a large enough effect in the polarisation, with a control signal flat, not every such curve was filed as active; inconclusive = small, poorly fitted or top-dose-only effect, or effect the other way, or a change in a side signal; inactive = no such curve, though single readings can be large or run the other way; the % refers to the polarisation; note: potency is the fitted concentration of half-maximal effect; % of control where 0% means no effect
Menin-MLL FL inh – qHTS Assay for Inhibitors Targeting the Menin-MLL Interaction in MLL Related Leukemias: Competition With Fluorescein Labeled MLL-derived Peptide. FP activity change, % at 61.4 µM. 290,000 tested, under 10 active. Fluorescence polarization, fluorescein-MLL peptide displacement from menin; active = well fitted curve in the direction sought with a large enough effect in the polarisation, not every such curve was filed as active; inconclusive = small, poorly fitted or top-dose-only effect, or effect the other way, or a change in a side signal; inactive = no such curve, though single readings can be large or run the other way; the % refers to the polarisation; note: % of control where 0% means no effect
Six1-Eya2 inh – qHTS Assay for Inhibitors of the Six1/Eya2 Interaction; 360,000 tested, 0.56% active; activity change, % (concentration not given with the values); AID 651725, 2012; Homeobox protein SIX1 (Homo sapiens) + Protein phosphatase EYA2 (Homo sapiens), …; AlphaScreen GST-Six1/His-Eya2 binding, biochemical; active compounds read low; note: % is set by controls: 0 for no effect and ±100 for the full control effect
Target sequence (O00167 whole entry, looked up): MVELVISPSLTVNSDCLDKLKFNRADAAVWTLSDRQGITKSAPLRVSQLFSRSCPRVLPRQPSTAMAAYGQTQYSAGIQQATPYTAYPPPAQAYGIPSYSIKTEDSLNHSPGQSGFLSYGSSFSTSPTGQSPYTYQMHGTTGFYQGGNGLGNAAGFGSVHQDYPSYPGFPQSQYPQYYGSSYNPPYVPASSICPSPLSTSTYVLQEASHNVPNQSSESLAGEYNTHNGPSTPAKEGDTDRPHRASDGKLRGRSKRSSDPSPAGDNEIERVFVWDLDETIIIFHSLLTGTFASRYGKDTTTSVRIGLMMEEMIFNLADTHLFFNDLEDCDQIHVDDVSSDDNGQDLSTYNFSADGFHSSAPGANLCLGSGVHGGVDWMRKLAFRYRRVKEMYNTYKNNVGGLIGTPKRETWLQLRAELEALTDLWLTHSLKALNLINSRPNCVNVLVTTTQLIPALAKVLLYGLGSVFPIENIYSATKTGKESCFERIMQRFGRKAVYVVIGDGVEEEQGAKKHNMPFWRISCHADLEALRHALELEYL
Target sequence (Q15475 whole entry, looked up): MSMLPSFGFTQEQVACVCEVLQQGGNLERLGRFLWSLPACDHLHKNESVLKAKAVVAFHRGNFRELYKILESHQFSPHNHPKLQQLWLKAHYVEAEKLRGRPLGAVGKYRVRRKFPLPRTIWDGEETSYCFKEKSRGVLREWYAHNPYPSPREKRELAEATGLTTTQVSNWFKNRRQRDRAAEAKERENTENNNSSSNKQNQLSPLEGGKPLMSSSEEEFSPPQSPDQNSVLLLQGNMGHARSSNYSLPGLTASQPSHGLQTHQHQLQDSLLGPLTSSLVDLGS
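GST-Six1 + His-Eya2 (5X stock: 250/500 nM); Tris pH 8.0, 300 mM NaCl, 0.05% BSA, 0.02% Tween 20; GSH donor/Ni acceptor beads; 1 h 37 °C dark; AlphaScreen readout.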
* = called active by the depositor; ? = inconclusive; · = not tested or not shown; [ ] = remark or other dose. Cut-off read from the data, not from the text of the source, unless noted: active = activity change below about -65%; inconclusive = mostly about -30% to -63%; inactive = weaker than that.

SMILES	CtBP-E1A blk	GLS inhibitor	MLL CXXC-DNA inh	Menin-MLL TR inh	Menin-MLL FL inh	Six1-Eya2 inh
O=c1c2ccccc2[nH]c2ccc(O)cc12	?	5µM*	7%	23%	?	?
O=C(N/N=C/c1ccncc1)c1cnccn1	-3	0%	9%	·	4	-2
O=C(CSc1ccc(-c2ccccn2)nn1)c1ccc([N+](=O)[O-])cc1	-83*	5%	0%	?	1	-67*
CC(C)(S)C(=O)N[C@H](CS)C(=O)O	·	-10%	·	·	·	·
Cc1ccccc1CNC(=O)c1c(C)oc2c1C1=NCCN1C=N2	·	4µM*	·	·	·	·
C/C(=N\Nc1ccc(Cl)c(C(=O)O)c1)c1cccc2ccccc12	-24	11µM*	-3%	64%	0	?
CCCN(CCC)C(=O)C(CCC(=O)OCCCN1CCN(CCOC(=O)Cc2c(C)n(C(=O)c3ccc(Cl)cc3)c3ccc(OC)cc23)CC1)NC(=O)c1ccccc1 (centres undefined)	·	3%	·	·	·	·
Cn1nnnc1SCc1ccc(C(=O)Nc2nccs2)cc1	-80*	-10%	-7%	-5%	-1	-70*
COc1cccc(-n2c(=O)c3c(C)c(C(=O)N(C)C)sc3n(CC(=O)Nc3ccc(C)cc3Cl)c2=O)c1	·	-12%	·	·	·	·
COc1ccccc1/C=C\C(=O)NCC(=O)N/N=C/c1cccc(OC)c1O	-89*	-2%	10%	11%	1	?
COC1=CC(=O)C(O)=C/C1=C\C=C\c1ccccc1	·	·	·	13%	-1	·
CN(C)Cc1ccccc1-c1cncnc1NCc1cccnc1	·	·	·	-16%	-7	·
O=C(O)COc1cccc2c1CCC=C2CCO/N=C(\c1ccccc1)c1cccnc1	·	·	·	11%	-4	·
O=S1(=O)CC(N2CC=CC2)CN1C1CCCCC1 (centres undefined)	2	11µM*	·	·	·	2
COc1ccccc1C(=O)Nc1ccc2nc3n(c(=O)c2c1)CCCC3	-10	1%	10%	-10%	1	-3
O=C(Cn1cnc([N+](=O)[O-])n1)N/N=C/c1cc(Cl)ccc1O	-94*	-2%	3%	-2%	-1	-92*
COc1ccc(O)c(/C=N/NC(=S)Nc2cccnc2)c1	·	29%	-2%	?	27	-90*
CCOC(=O)N/N=C1/C[C@@H](O)[C@@H](O)[C@@H]2[C@@H]3C(=O)N([C@@H](C)c4ccccc4)C(=O)[C@H]3CC[C@@H]12	·	·	·	9%[11.7 µM]	1[11.7 µM]	·
COc1cccc(C(=O)c2cn(CC(=O)Nc3ccc4c(c3)OCCO4)c3nc(C)ccc3c2=O)c1	·	-1%	·	·	·	·
CCc1cc(C(=O)N/N=C/c2ccc(O)cc2O)c2ccccc2n1	-97*	3%	-24%	·	·	-93*
NC(Cc1ccccc1)c1csc(Nc2ccc(C(=O)NCCCO)cn2)n1 (centres undefined)	-82*	22%	·	·	·	-66*
COc1cc(/C=N/NC(=O)CCn2c3ccccc3c3ccccc32)cc(OC)c1OC	9	-8%	3%	39%	1	3
COCCn1c(=O)cnc2cnc(Nc3cccc(OC)c3)nc21	·	·	·	?	-11	·
CC1(C)CC(=O)C2=C(C1)Nc1ccccc1S2	-8	10µM*	?	·	?	-4
CCC(CNc1cc(OC)cc2cccnc12)NC1CCCCC1 (centres undefined)	·	13%	?	35µM*	?	-13
CCOC(=O)[C@@](C)(N)Cc1ccc(O)c(O)c1	·	-8%	·	·	·	·
O=C(CSc1nc(-c2ccccc2)[nH]c1-c1ccccc1)Nc1ccc2c(c1)OCCO2	·	-13%	·	·	·	·
Cc1ccc(S(=O)(=O)/N=C2\C=C(Nc3cccc(C(=O)O)c3)C(=O)c3ccccc32)c(C)c1	-82*	19%	2%	?	-15	?
C/C1=C\[C@@H](O)C(C(C)C)C(OC(=O)c2ccc(O)cc2)C/C(C)=C/CC1 (some centres undefined)	·	·	·	17%	5	·
